# Measurements reported in PubChem BioAssay (NCI).
# This is part of a sample that, as a whole, favours compounds with a hit. Of some 79,000 tested, about 15% had one in any assay. Unmarked numbers belong to inactive results. Rule as the data show it: active = growth inhibition above about 70%; inactive = the rest.
# Assay: NCI Yeast Anticancer Drug Screen. Data for the mlh1 rad18 strain (AID 175)
# Conditions: S. cerevisiae mlh1 rad18 strain growth inhibition; at 50.0 µM; hits give high values
# In short: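 Yeast w/ defined DNA-repair lesions; compound exposure; growth vs vehicle controls → % inhibition.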
row,SMILES,growth inhibition [%]
1,O=C(Nc1cccc(O)c1)C(O)C(O)C(O)C(O)CO (centres undefined),10.9
2,CCN(CC)CCSc1cc(C)c2ccc(N)nc2n1,-1.1
3,CCN1CCCN(CC)C1=O,0.1
4,C[Si](C)(C)O[Si](C)(C)CCl,-34.2
5,CCN(CC)C(=O)Cn1c2c(c3ccccc31)CCCC2,-11.9
6,COc1cc(O)c(C(=O)C2Cc3ccccc32)c(OC)c1 (centres undefined),41.8
7,C=C/C=N/Nc1ccc([N+](=O)[O-])cc1[N+](=O)[O-],-1.35
8,NCCCCC(N)C(=O)O (centres undefined),22
9,CCOC(=O)c1c(O)csc1C,-8.15
10,CC(=O)OC(C)(C)[C@@H]1CC[C@H](C)C2=C(C1)[C@@H](C)CC2,-16.1
11,NCc1ccc(S(=O)(=O)Nc2cc(Br)cc(Br)c2)cc1,30.4
12,COc1ccc(-n2[nH]nc(C(N)=O)c2=O)cc1,-65
13,CN(C)Cc1cc(C(C)(C)CC(C)(C)C)cc(Br)c1O,26.9
14,Cc1cc2[nH]c3c(C#N)c4c(c(=O)n3c2cc1C)CCCC4,-22.1
15,COc1ccc(/C=C2\C(=O)N(C(=O)c3ccc(NC(C)=O)cc3)N=C2C)cc1,-41.2
16,CC(O)CSCC(C)O (centres undefined),3.05
17,NNC(=S)N/N=C/C(Cl)=C(\Cl)C(=O)O,-1.75
18,COc1ccc(N)c(C(O)CCNC(C)=O)c1 (centres undefined),-38.8
19,CCOc1ccc(N2N=C(C)CCC2=O)cc1,0.2
20,N#CCC(=O)N/N=C(\C(=O)Nc1ccc(Cl)c(Cl)c1)C1CN(c2ccccc2)N=C1N (centres undefined),-8.4
21,CC(C)CCCC(C)C1CCC2C3CC=C4CC(P(=O)(c5ccccc5)c5ccccc5)CCC4(C)C3CCC12C (centres undefined),-12.1
22,O=C(N/N=C/c1ccccn1)c1ccccc1,3.55
23,CCCCNC(C(=O)c1ccccc1)c1ccccc1 (centres undefined),26.4
24,CN1CCC=C(COC(=O)C(C)(C)C)C1,18.4
